Most compounds without a hit are left out; they make up all but 15% or so of the library.
ELG1 repair inh – qHTS screen for small molecules that inhibit ELG1-dependent DNA repair in human embryonic kidney (HEK293T) cells expressing luciferase-tagged ELG1 | HEK293T ELG1-luciferase reporter, luminescence, 16 h; DNA damage induced by 5-fluorouridine | Potency, µM (top dose mostly 46.1 µM), without a hit: top-dose activity change, negative = inhibition, most hits filed as inhibitors | 2.3% of 330,000 active | AID 504467, 2011; further: nearly all actives have a fitted effect of over 55% in size
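Reporter activity after DNA damage by 5-fluorouridine is monitored. Compound-treated cells incubate 16 hr at 37 °C, then ONE-Glo is added for 30 min before luminescence reading.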
Gal4-VP16 FLuc – VP16 counterscreen qHTS for inhibitors of ROR gamma transcriptional activity; Drosophila S2 Gal4-VP16 UAS-luciferase, luminescence, 20 h; Potency, µM (top dose mostly 53.6 µM), for inactives: at the highest dose activity, negative = inhibition, actives largely listed as inhibitors; 3.5% of 310,000 active;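 further: Gal4-VP16 expression switched on by copper sulfate through the metallothionein promoter; nearly all actives have a fitted effect of over 50% in size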
12-LOX inh – Primary qHTS assay for inhibitors of human arachidonate 12S-lipoxygenase (ALOX12): Round 2. Polyunsaturated fatty acid lipoxygenase ALOX12 (Homo sapiens), P18054. purified 12hLO, xylenol orange hydroperoxide absorbance. Potency, µM (titrated, usually from 108 µM), without a hit: at the top dose activity change, negative = inhibition, actives largely listed as inhibitors. 1.1% of 580,000 active
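Hydroperoxide product was detected by ferrous iron/xylenol orange as the 573 to 405 nm absorbance ratio. Arachidonic acid at 40 uM (final) was turned over for 30 min at room temperature by 150 nM human 12hLO, pH 7.0 Hepes buffer, after 15 min compound preincubation.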
TDP1 cell CPT – qHTS for Inhibitors of human tyrosyl-DNA phosphodiesterase 1 (TDP1): qHTS in cells in presence of CPT. chicken DT40 Tdp1-/-;hTDP1 cells + 20 nM CPT, ATP luminescence, 48 h. Potency, µM (top dose mostly 46.2 µM), without a hit: at the top dose activity change, negative = growth inhibition, hits mostly inhibitors. 12% of 420,000 active. AID 686979, 2013; further: nearly all actives have a fitted effect of over 55% in size
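Chicken DT40 Tdp1-/- cells stably complemented with human TDP1 were seeded at 400 cells/well in medium containing 20 nM camptothecin, exposed to pin-transferred compounds, and grown at 37 °C for at least 48 hr. Viability was read as ATP luminescence.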
DT40 TDP1 no CPT – qHTS for Inhibitors of human tyrosyl-DNA phosphodiesterase 1 (TDP1): qHTS in cells in absence of CPT. DT40 Tdp1-/- hTDP1 cells, no CPT, ATP luminescence, 48 h. Potency, µM (top dose mostly 46.2 µM), for the others: at the top dose activity change, negative = growth inhibition, actives largely listed as inhibitors. 15% of 420,000 active. AID 686978, 2013; further: nearly all actives have a fitted effect of over 55% in size
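Cells were dispensed at 400 per well, compounds added by pin tool, plates incubated ≥48 hr at 37 °C, then CellTiter-Glo added for 30 min at room temperature before luminescence reading. Line: DT40 Tdp1-/- complemented with hTDP1; camptothecin omitted.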
RORgamma inh – qHTS for inhibitors of ROR gamma transcriptional activity; Drosophila S2 Gal4-RORgamma UAS-luciferase reporter, 20 h; Potency, µM (series often up to 53.6 µM), for inactives: top-dose activity change, negative = inhibition, most hits filed as inhibitors; 5.4% of 310,000 active; further: nearly all actives have a fitted effect of over 60% in size
Target sequence (P51450 whole entry, looked up, the tested form may be a part): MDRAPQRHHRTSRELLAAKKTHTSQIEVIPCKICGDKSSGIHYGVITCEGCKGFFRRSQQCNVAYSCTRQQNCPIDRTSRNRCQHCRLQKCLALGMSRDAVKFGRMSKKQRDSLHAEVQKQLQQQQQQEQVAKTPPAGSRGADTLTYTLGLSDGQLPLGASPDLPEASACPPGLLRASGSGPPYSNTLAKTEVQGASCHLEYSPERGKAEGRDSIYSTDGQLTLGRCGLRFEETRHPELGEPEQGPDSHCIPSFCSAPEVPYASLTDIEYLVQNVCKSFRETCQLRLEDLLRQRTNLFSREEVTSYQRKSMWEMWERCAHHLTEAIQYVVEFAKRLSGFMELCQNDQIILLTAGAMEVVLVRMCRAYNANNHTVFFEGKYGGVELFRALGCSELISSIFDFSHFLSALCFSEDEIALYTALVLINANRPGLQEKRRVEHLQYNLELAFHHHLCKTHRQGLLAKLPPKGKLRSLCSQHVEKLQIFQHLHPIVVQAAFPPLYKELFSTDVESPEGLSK
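ROR gamma transcriptional activity was tracked as Gal4-UAS luciferase output in stably transfected Drosophila Schneider cells, with compound added 1 hr before 700 uM copper sulfate induction and a 20 hr ambient-temperature incubation.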
An asterisk follows results filed as active. The call rests on the fitted dose curve; in most records, active means well fitted curve in the direction sought with a large enough effect; inconclusive means small, poorly fitted or top-dose-only effect, or another doubt; inactive means no such curve, though single readings can be large; an effect the other way counts as inactive or inconclusive. On the % scale 0 is the no-effect control and ±100 the full control effect; potency means the concentration at half of the fitted maximal effect.

Cc1ccc(Cn2c(C3CCCN3c3nc(-c4ccc(F)cc4)cs3)nc3cc(C(=O)NCCCO)ccc32)cc1 (configuration not stated) was read as 12-LOX inh -24%, TDP1 cell CPT 21µM* and DT40 TDP1 no CPT inconclusive.
For COc1c(/C=N/NC(N)=S)c(C)nn1-c1ccccc1 the results were ELG1 repair inh 2%, Gal4-VP16 FLuc inconclusive, 12-LOX inh -15%, TDP1 cell CPT inconclusive, DT40 TDP1 no CPT inconclusive and RORgamma inh 7.1µM*.
For C=CCN1C(=O)C(O)(CC(=O)c2ccccc2)c2ccccc21 (configuration not stated) the results were ELG1 repair inh -1%, Gal4-VP16 FLuc -1%, 12-LOX inh 0%, TDP1 cell CPT inconclusive, DT40 TDP1 no CPT 18µM* and RORgamma inh -7%.
For CSc1ccc(CNC(=O)C2CCN(c3nnc(-n4cccc4CNc4ccc(C)cc4)s3)CC2)cc1 the results were 12-LOX inh -1%, TDP1 cell CPT inconclusive and DT40 TDP1 no CPT 16µM*.
O=S(=O)(Nc1cccc(C(F)(F)F)c1)c1ccc(-c2cnc(C3CC3)o2)cc1 was read as 12-LOX inh inconclusive, TDP1 cell CPT 3.7µM* and DT40 TDP1 no CPT 2.6µM*.
Screening O=C(/C=C/c1ccsc1)c1ccc(O)cc1 returned 12-LOX inh 50µM*.
COc1ccc(F)cc1CN1CCC(CO)(CN2CCCC2)CC1 was read as 12-LOX inh 37%.
For CCCc1cc(=O)[nH]c(SCC(=O)N2CCN(S(=O)(=O)c3ccc(C)c(C)c3)CC2)n1 the results were 12-LOX inh 6%.
`CCOc1ccccc1NC(=O)COc1coc(CN2CCc3ccccc3C2)cc1=O` gave ELG1 repair inh inconclusive, 12-LOX inh -5%, TDP1 cell CPT inconclusive and DT40 TDP1 no CPT 13µM*.
Screening CCCN(CCC)CC(O)Cn1cc(/C=C/C(=O)c2ccc(OCC)cc2)c2ccccc21 (configuration not stated) returned 12-LOX inh inconclusive, TDP1 cell CPT 5.8µM* and DT40 TDP1 no CPT 5.2µM*.
Screening NC(=O)C1CN(CC(=O)Nc2ccccc2Cl)c2ccccc2O1 (configuration not stated) returned 12-LOX inh 9%.
`O=C(NC12CC3CC(CC(C3)C1)C2)c1ccc(F)cc1` gave 12-LOX inh -21%.
COc1ccc(C)cc1NS(=O)(=O)c1ccc(-c2cnc(C)o2)cc1 was read as 12-LOX inh 1%.
Screening COC(=O)CCS(=O)(=O)c1ccc(C)c(C)c1 returned 12-LOX inh 0%.
`Cc1ccc(C(=O)N2CCN(c3nnc4cccc(C)n34)CC2)cc1F` gave 12-LOX inh -3%.
Cc1ccc(NC(=O)c2ccccc2[N+](=O)[O-])nc1 was read as ELG1 repair inh -5%, Gal4-VP16 FLuc 5%, 12-LOX inh -3%, TDP1 cell CPT inconclusive, DT40 TDP1 no CPT inconclusive and RORgamma inh 0%.
